Mcl1-Noxa inh = Mcl-1/Noxa binding inhibitors, primary screen, biochemical, TR-FRET, 1536-well; inhibition, % at 21.7 µM; TR-FRET Mcl-1/Noxa peptide binding, 2 h; 1.5% of 220,000 active;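 active means compounds that cut the protein-peptide binding signal by more than 50% relative to plate controls in a single-dose test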;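 further: His-tagged Mcl-1 with rhodamine Noxa BH3 peptide and terbium anti-His antibody; 0% = Mcl-1 plus Noxa peptide wells and 100% = peptide-only wells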
Target sequence (Q07820 whole entry, looked up): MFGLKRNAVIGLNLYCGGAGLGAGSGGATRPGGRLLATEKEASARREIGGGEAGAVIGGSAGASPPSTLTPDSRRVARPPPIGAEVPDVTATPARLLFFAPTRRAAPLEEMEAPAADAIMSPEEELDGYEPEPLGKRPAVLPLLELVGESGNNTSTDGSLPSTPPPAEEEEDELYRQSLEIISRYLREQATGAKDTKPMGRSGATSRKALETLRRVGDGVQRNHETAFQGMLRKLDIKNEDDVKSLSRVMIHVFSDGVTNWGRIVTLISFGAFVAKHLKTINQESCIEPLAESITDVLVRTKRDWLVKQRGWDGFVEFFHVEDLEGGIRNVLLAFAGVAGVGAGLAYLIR
Mcl1-Bid inh = Mcl-1/Bid binding inhibitors, primary screen, biochemical, TR-FRET, 1536-well; TR-FRET Mcl-1/Bid-Dy647 peptide binding; AID 1021, 2008; inhibition, % at 21.7 µM; Induced myeloid leukemia cell differentiation protein Mcl-1 (Homo sapiens), Q07820; 0.97% of 220,000 active;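 active means compounds that cut the binding signal by more than half at the single screening dose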;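 further: His-tagged Mcl-1 with europium anti-His antibody binding Bid BH3 peptide; 0% = Mcl-1 plus peptide wells and 100% = peptide-only wells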
BCLXL inh = inhibitors of human Bcl-xL, primary screen, biochemical, fluorescence polarization, HTS. Bcl-2-like protein 1 (Homo sapiens), Q07817. GST-Bcl-xL / FITC-Bim BH3 peptide fluorescence polarization. inhibition, % at 10.9 µM. 0.7% of 320,000 active. AID 2129, 2009;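 active means inhibition above the mean of all tested compounds plus 3 SD, cutoff set per campaign, cut at about 30% in these data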;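 further: 0% = DMSO wells and 100% = unlabeled Bim-BH3 peptide competitor; inhibitors lower millipolarization by displacing the labeled peptide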
Mcl-1 Bim block = inhibitors of Bim peptide binding to Mcl-1, primary screen, biochemical, bead-based flow cytometry, multiplex. Induced myeloid leukemia cell differentiation protein Mcl-1 (Homo sapiens), Q07820. 0.1% of 190,000 active. inhibition, % at 10 µM. AID 1009, 2008. Bim peptide-Mcl-1 binding; in the data active means inhibition above about 40%;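 further: 0% = no compound tracer wells and 100% = peptide blocker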
GLD-1 TGE inh = GLD-1/TGE RNA complex disruptors, primary screen, biochemical, fluorescence polarization; inhibition, % at 5.96 µM; AID 2280, 2010; purified GLD-1 + fluorescein TGE RNA; Female germline-specific tumor suppressor gld-1 (Caenorhabditis elegans), Q17339; 0.44% of 320,000 active;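 active means percent inhibition above a per-plate cutoff, the plate mean of test compounds plus 3 SD, cut at about 30% in these data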;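 further: 0% = DMSO wells with GLD-1 and probe and 100% = wells lacking GLD-1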
MCL1-BIM inh = inhibitors of MCL1 binding to BIM-BH3, primary screen, biochemical, fluorescence polarization. Induced myeloid leukemia cell differentiation protein Mcl-1 (Homo sapiens), Q07820. GST-MCL1 / FITC-Bim-BH3 fluorescence polarization. inhibition, % at 10.9 µM. 0.68% of 320,000 active. AID 2057, 2009;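 active means inhibition above the mean inhibition of all tested compounds plus 3 SD, set per campaign, cut at about 40% in these data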;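 further: 0% = DMSO wells and 100% = unlabeled Bim-BH3 peptide control; higher means more loss of mP so more displacement of Bim peptide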
Active calls of the source: *. Only some compounds are listed: those with a hit (about 2.3% of all), similar ones and a draw of the others.

`O=c1[nH]c(NCCO)nnc1Cc1ccccc1` gave BCLXL inh -2, GLD-1 TGE inh 4 and MCL1-BIM inh -1.
CC(=O)c1sc(N/N=C\c2cccc(Br)c2)nc1C was read as Mcl1-Noxa inh 51*, Mcl1-Bid inh -39, BCLXL inh -11, Mcl-1 Bim block -5, GLD-1 TGE inh -40 and MCL1-BIM inh -19.
For CC(=O)N1CCCN(Cc2cn(-c3ccc(C)cc3)nc2-c2ccc(F)cc2)CC1 the results were Mcl1-Noxa inh 34, Mcl1-Bid inh 56*, BCLXL inh 4, Mcl-1 Bim block 14, GLD-1 TGE inh 8 and MCL1-BIM inh -3.
Screening Cc1ccc2[nH]cc(C(=O)CN3CCOCC3)c2c1 returned Mcl1-Noxa inh 21, Mcl1-Bid inh -4, BCLXL inh 3, Mcl-1 Bim block 3, GLD-1 TGE inh 0 and MCL1-BIM inh -4.
`O=C(CSCc1ccc(Cl)cc1)Nc1ccc(-c2nnc(-c3ccccc3)o2)cc1` gave Mcl1-Noxa inh 30, Mcl1-Bid inh 59*, BCLXL inh -3, Mcl-1 Bim block -6, GLD-1 TGE inh 6 and MCL1-BIM inh 0.
C=CCn1c(O)c(N=NC(=O)CNC(=O)/C=C/c2ccc(OC)cc2)c2ccccc21 was read as Mcl1-Noxa inh 7, Mcl1-Bid inh 96*, BCLXL inh 6, GLD-1 TGE inh -4 and MCL1-BIM inh 5.
Screening NC(=O)CC(NC(=O)c1cccc(Br)c1)c1ccc(N2CCN(c3ccc(F)cc3)CC2)c([N+](=O)[O-])c1 (stereo unspecified) returned BCLXL inh 3, GLD-1 TGE inh 2 and MCL1-BIM inh 7.
`Cc1ccc(/C=N/Nc2ccnc3cc(Cl)ccc23)c(C)c1` gave Mcl1-Noxa inh 56*, Mcl1-Bid inh 63*, BCLXL inh 0, Mcl-1 Bim block 1, GLD-1 TGE inh 0 and MCL1-BIM inh 1.
Screening O=C(/C=C/Nc1ccc(F)c(Cl)c1)c1ccco1 returned Mcl1-Noxa inh -6, Mcl1-Bid inh -49, BCLXL inh -1, Mcl-1 Bim block 0, GLD-1 TGE inh 3 and MCL1-BIM inh -6.
COCCCNC(=O)c1c(N)n(/N=C/c2ccccn2)c2nc3ccccc3nc12 was read as Mcl-1 Bim block 4.
CC(C)OCCCNC(=O)c1cn(C)c2ccc(S(=O)(=O)N(C)C3CCCCC3)cc2c1=O was read as BCLXL inh 7, GLD-1 TGE inh 4 and MCL1-BIM inh -2.
For O=C(O)c1ccc(O)cc1O the results were BCLXL inh 7, GLD-1 TGE inh 1 and MCL1-BIM inh 3.
Screening Cc1ccc(CS(=O)(=O)Cc2ccc(C(=O)NCc3cccs3)o2)cc1 returned Mcl1-Noxa inh 3, Mcl1-Bid inh -1, BCLXL inh -1, Mcl-1 Bim block -1, GLD-1 TGE inh -2 and MCL1-BIM inh 2.
Screening O=[N+]([O-])c1ccccc1N/N=C/c1cccc(O)c1O returned Mcl1-Noxa inh 54*, Mcl1-Bid inh 0, BCLXL inh 8, GLD-1 TGE inh 6 and MCL1-BIM inh 12.
Screening CCCCC1=CC2=C(c3ccco3)C(=O)C(C)(OC(=O)c3ccc(OC)cc3)C(=O)C2=CN1CCc1ccccn1 (stereo unspecified) returned Mcl1-Noxa inh 16, Mcl1-Bid inh -67, BCLXL inh 13, GLD-1 TGE inh 16 and MCL1-BIM inh 23.
`COc1cc(/C=C2\SC(c3ccc(C)cc3)=NC2=O)cc(OC)c1O` gave Mcl1-Noxa inh 51*, Mcl1-Bid inh -23, BCLXL inh -53, Mcl-1 Bim block -3, GLD-1 TGE inh -10 and MCL1-BIM inh -98.
For O=C(O)CS(=O)(=O)CC(=O)O the results were Mcl1-Noxa inh 23, Mcl1-Bid inh 58*, BCLXL inh 6, Mcl-1 Bim block -3, GLD-1 TGE inh -3 and MCL1-BIM inh -3.
